# A selection: hits, their analogues and other compounds. The true share with any hit is near 4%.
# MazEF act = increases E. coli MazEF RNase cleavage of RNA; FAM/BHQ RNA-DNA oligo cleavage fluorescence, 5 h; activation, % at 20 µM; hit rate 0.32% among 350,000; AID 504720; in the data active means activation above about 50%
# Target sequence (P0AE70 whole entry, looked up): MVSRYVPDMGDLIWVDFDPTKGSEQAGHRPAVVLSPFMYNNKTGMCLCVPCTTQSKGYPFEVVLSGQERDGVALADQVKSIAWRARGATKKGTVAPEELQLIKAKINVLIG
# CCHF vOTU inh = blocks the CCHF virus ovarian tumor domain protease; CCHFV vOTU protease, Pep-AMC fluorescence; inhibition, % at 11.5 µM; hit rate 0.55% among 370,000; AID 651958; in the data active means inhibition above about 30%; further: 0% = vehicle wells with enzyme and 100% = no enzyme wells
# Mtb FBA inh = Mtb fructose-bisphosphate aldolase inhibition; P9WQA3; purified M. tuberculosis FBA, fluorescence read-out; inhibition, % at 1 µM; hit rate 2.3% among 360,000;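 further: 0% = vehicle and 100% = reference inhibitor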
# Target sequence (P9WQA3 whole entry, looked up): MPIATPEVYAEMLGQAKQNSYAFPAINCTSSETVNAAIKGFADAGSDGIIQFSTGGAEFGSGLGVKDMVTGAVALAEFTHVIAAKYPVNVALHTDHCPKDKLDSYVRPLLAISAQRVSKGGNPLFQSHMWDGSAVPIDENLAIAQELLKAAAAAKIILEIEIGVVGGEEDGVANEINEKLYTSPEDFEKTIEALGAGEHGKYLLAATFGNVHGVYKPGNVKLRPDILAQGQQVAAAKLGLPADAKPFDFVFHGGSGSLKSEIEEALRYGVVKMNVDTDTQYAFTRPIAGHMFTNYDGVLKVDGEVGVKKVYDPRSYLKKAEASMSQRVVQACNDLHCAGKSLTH
# GDH-TPI counter-1 = counter-screen for M. tuberculosis FBA inhibitors: GDH-TPI coupled enzymes. GDH-TPI coupled enzyme counterscreen, NADH absorbance. inhibition, % at 4.8 µM. hit rate 1.2% among 360,000. AID 588335; in the data active means inhibition above about 30%;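 further: 0% = DMSO wells and 100% = wells lacking the enzyme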
# Mtb bLac sens = beta-lactam sensitization of Mtb H37Rv | hit rate 0.27% among 330,000 | inhibition, % at 25 µM | M. tuberculosis H37Rv growth with meropenem, percent inhibition; call rule not given here;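 further: growth measured after seven days incubation then overnight dye step; 0% = bacteria only wells and 100% = bacteria with antibiotic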
# Mtb FBA confirm = confirmation of M. tuberculosis fructose-bisphosphate aldolase inhibitors | shares compounds with Mtb FBA inh | inhibition, % at 1 µM | purified M. tuberculosis FBA, fluorescence read-out | hit rate 78% among 5,600;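 further: 0% = vehicle wells and 100% = reference inhibitor wells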
# GDH-TPI counter-2 = GDH-TPI inhibition counter-screen for FBA inhibitors; shares compounds with Mtb FBA inh; GDH-TPI coupled enzyme counterscreen, fluorescence; inhibition, % at 1 µM; hit rate 81% among 5,600; AID 652141; in the data active means inhibition above about 10%
# An asterisk follows results filed as active; . = no result shown; + = active, no number. Unless noted, no stated cut-off is given here; in the data, active means inhibition above about 27%; inactive means the rest.
SMILES,MazEF act,CCHF vOTU inh,Mtb FBA inh,GDH-TPI counter-1,Mtb bLac sens,Mtb FBA confirm,GDH-TPI counter-2
COc1cccc(CN2CC(C(=O)NCCc3cn4cccnc4n3)CCC2=O)c1 (stereo not given),8.4,-55.6,47.1*,2.6,.,101.9*,71.1*
O=C(Cc1cccc2ccccc12)Nc1ccc(-c2cc3ccccc3oc2=O)cc1,-5.9,-38.2,52.8*,21.6,-0.3,74.9*,49.4*
CC1=CC(c2ccccc2)n2nc(NC(=O)CCCC(=O)O)nc2N1 (stereo not given),12.1,-63.1,61.7*,-5.2,-3.6,83.0*,72.8*
Cc1ccc(C)c(S(=O)(=O)NCC(c2ccco2)N2CCc3ccccc3C2)c1 (stereo not given),-3.8,4.2,73.7*,2.8,-10.1,80.9*,74.3*
COc1ccc2nc(C)c3c(c2c1)OC(C)C3 (stereo not given),-0.6,-3.5,9.8,1.9,-7.4,.,.
C/C(=C\COc1cc(=O)[nH]c2ccccc12)CCC(O)C(C)(C)O (stereo not given),4.3,0.3,3.2,-4.9,-3.9,.,.
O=C(NCCc1ccc(Cl)cc1)c1ccc2c(c1)ncn2C1CCCCC1,.,6.0,.,.,.,.,.
O=C(O)CSc1nc(-c2ccccc2)c(-c2ccccc2)[nH]1,-0.9,12.0,28.7*,-2.6,9.0,0.7,1.5
O=C1Nc2ncccc2OC1CCCl (stereo not given),-4.2,7.2,-1.5,10.4,-5.6,.,.
CCC(C)Sc1cccc(-c2nc3cc(C)ccn3c2NCc2ccccc2)c1 (stereo not given),-9.8,-1.5,32.9*,12.1,13.8,48.7*,36.5*
O=C(NCCc1c[nH]c2ccccc12)OCc1cn(Cc2cccc(C(F)(F)F)c2)nn1,.,6.0,.,.,.,.,.
CCn1c(-c2cccs2)nc2ccccc21,7.7,-10.5,57.7*,2.2,63.8,122.5*,108.1*
COc1cc(Cl)cc(C(c2c(C(=O)O)[nH]c3ccccc23)c2c(C(=O)O)[nH]c3ccccc23)c1O,-11.3,24.5,-0.1,0.8,3.0,.,.
COc1cc(CCC(=O)NCc2ccc(S(N)(=O)=O)cc2)cc(OC)c1OC,4.2,4.0,0.7,2.8,-2.8,.,.
Clc1ccc2nc(-c3ccc(Cl)nc3)[nH]c2c1,6.3,-13.8,36.0*,13.8,12.2,107.1*,81.7*
O=S(=O)(c1cccs1)N1CN(CC2CCCO2)c2nc3ccccc3nc21 (stereo not given),2.4,1.3,51.3*,21.2,5.3,70.3*,58.1*
O=c1nc2n(CCO)c3ccccc3cc-2c(=O)[nH]1,5.5,-61.6,96.0*,16.1,.,76.9*,56.0*
Cc1ccc(CN2CCSc3ccc(C(=O)NC4CCCC4)cc32)cc1,-1.3,.,7.0,-2.7,-3.2,.,.
CCN(Cc1ccccc1)C(=O)COC(=O)c1cc(=O)[nH]c2ccccc12,-21.8,-8.4,8.9,2.5,-0.4,.,.
COc1cc(CCC(=O)NCc2ccc(F)cc2)cc(OC)c1OC,18.8,4.9,33.4*,1.9,-7.3,53.8*,47.0*
C=CCn1c2ccccc2n2nc(C)c(=O)nc12,-4.1,-9.7,22.2,12.8,-2.3,.,.
CS(=O)(=O)c1ccc2nc(NC(=O)c3ccccc3Cl)sc2c1,-27.8,-2.0,-0.9,19.4,5.9,.,.
CCOC(=O)[C@@]12CCCC=C1N(CCc1ccc(Cl)cc1)C(=O)[C@H]2CC(=O)NCC1CCCCC1,.,10.8,.,.,.,.,.
Cc1cc(-c2ccccc2)nc(N/N=C/c2ccccc2)n1,7.5,5.5,3.8,16.9,40.1,.,.
O=C(O)CCc1nn2c3ccccc3nc2n(CCN2CCCCC2)c1=O,1.1,-21.1,34.6*,20.1,-12.3,117.4*,88.2*
SMILES,MazEF act,CCHF vOTU inh,Mtb FBA inh,GDH-TPI counter-1,Mtb bLac sens,Mtb FBA confirm,GDH-TPI counter-2
O=C(COC(=O)c1ccc(O)cc1O)NC(=O)Cc1ccccc1,4.7,0.5,-1.2,5.0,.,.,.
CCC(=NCc1ccccc1)C1=C(O)C(C(=O)OC)C(C)(C)CC1=O (stereo not given),-1.2,10.5,6.1,13.4,-4.1,.,.
Cc1cccc(NC(=O)C2CCN(c3nnc(-n4cccc4)s3)CC2)c1C,.,7.4,.,.,.,.,.
Oc1ccc2ccccc2c1C=Nc1ccccc1-c1nc2ccccc2[nH]1,-1.4,-175.1,67.1*,9.5,3.2,61.6*,38.2*
COc1ccc(-c2nc3ccc(N4CCCC4)cc3c(=O)[nH]2)cc1OC,8.7,-44.9,27.0*,23.9,6.3,4.8,-7.2
Cc1ccc(Sc2oc(/C=N/n3cnnc3)cc2Br)cc1,2.8,7.6,-1.9,17.1,7.8,.,.

# Screening results deposited in PubChem by several laboratories.
